High-throughput results (PubChem BioAssay)
D1 antag: blocks dopamine activation of the human D1 receptor; hit rate 3.2% among 360,000; HEK293 TREx D1 cells, calcium flux, dopamine EC80; stronger effect = lower value; activity change, negative = inhibition, % at 10 µM; in the data active = activity change below about -30%; also: % is scaled to controls: 0 for no effect and ±100 for the full control effect
Target sequence (P21728 whole entry, looked up): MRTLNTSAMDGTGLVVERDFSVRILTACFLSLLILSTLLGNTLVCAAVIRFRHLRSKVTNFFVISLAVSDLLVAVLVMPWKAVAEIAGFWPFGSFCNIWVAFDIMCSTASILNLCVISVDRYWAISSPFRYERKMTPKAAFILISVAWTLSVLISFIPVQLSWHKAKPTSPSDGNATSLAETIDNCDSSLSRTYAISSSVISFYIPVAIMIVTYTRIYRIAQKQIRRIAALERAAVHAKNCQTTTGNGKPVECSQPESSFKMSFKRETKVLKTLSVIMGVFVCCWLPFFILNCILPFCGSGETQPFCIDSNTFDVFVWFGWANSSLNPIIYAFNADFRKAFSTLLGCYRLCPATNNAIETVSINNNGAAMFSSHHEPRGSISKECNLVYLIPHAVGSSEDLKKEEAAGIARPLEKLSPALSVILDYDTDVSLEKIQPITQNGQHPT
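HEK293 T-REx cells expressing inducible, force-coupled D1 receptor; no-wash Ca dye, 30–90 min RT. Cmpd → 180 s read at 1 Hz → EC80 DA → 180 s read.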
TRHR enhancer: allosteric enhancers of human TRH receptor; TRHR cells, fluo-8 calcium fluorescence, EC20 TRH enhancement; hit rate 0.66% among 360,000; enhancement, % at 2 µM; AID 493056; in the data active = enhancement above about 30%; also: 0% is about no effect
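Enhancer read-out: after compound pinning and an initial kinetic agonist-mode read, an EC20 of TRH (10 nM final) was injected and fluo-8 calcium signal (Ex 480/Em 530) followed at 1 s/cycle for 100 cycles in TRHR-expressing cells.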
D1 ag: agonists of human D1 dopamine receptor. HEK293 T-REx D1 cells, calcium flux, agonist mode. activation, % at 2 µM. hit rate 1% among 360,000. AID 504660; also: 0% is about no effect
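Inducible HEK293 T-REx D1 cells, force-coupled to calcium signalling, were plated at 4000 cells/well with tetracycline and held overnight at 30 C. After no-wash calcium dye loading, compound-evoked calcium rise over 180 s flagged agonists.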
TRHR agonist: activates the human TRH receptor; P34981; TRHR cells, calcium flux fluo-8, FDSS agonist mode; activation, % at 2 µM; hit rate 0.18% among 360,000; also: 0% is about no effect
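Steps: seed TRHR cells overnight; add fluo-8 no-wash Ca dye, RT 30 min–1.5 h; record 10 s baseline; pin-transfer compounds; monitor fluorescence 1 cycle/s for the agonist window. Calcium increases flag candidate agonists.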
D1 potentiator: human D1 dopamine receptor positive modulation; HEK293 TREx D1 cells, calcium flux, dopamine EC20 potentiation; potentiation, % at 10 µM; hit rate 0.036% among 360,000; AID 504651; in the data active = potentiation above about 30%; also: 0% is about no effect
The depositor's hits bear a star; . = no result given; ! = repeats disagree. A selection: hits, their analogues and other compounds. The true share with any hit is near 4.6%. Rule as the data show it, unless noted: active = activation above about 30%; inactive = the rest.

SMILES	D1 antag	TRHR enhancer	D1 ag	TRHR agonist	D1 potentiator
Cc1c(Cl)cccc1NC(=O)Cn1nnc(-c2nc(-c3ccccc3)no2)c1N	-10.1	2.8	3.4	0.7	-0.7
O=C(O)Cn1c(-c2ccccc2)cc2ccccc21	-0.2	2.5	1.2	0.8	6.9
Cc1ccsc1/C=C/C(=O)O	-7.6	-4.2	4.2	1.0	-4.1
CC(C)c1ccccc1NC(=O)CSc1nnc(COc2ccccc2Cl)o1	-8.6	0.4	38.3*	-0.6	-0.8
O=C(Nc1ccc(C(=O)OCc2cc(=O)n3c4c(sc3n2)CCCC4)cc1)c1ccc(Cl)cc1	-5.8	-5.1	-0.5	0.7	-1.1
Cc1ccc(C)c(Cn2c3ccccc3c3cnn(CC(=O)NCCCN4CCOCC4)c(=O)c32)c1	-30.4*	-4.8	2.5	0.1	-4.3
COc1cc(OC)cc(C(=O)N[C@H](C(=O)Nc2ccc3c(c2)OCO3)C(C)C)c1	-33.4*	1.0	3.4	1.7	1.7
COc1ccc(CN2CCC(C(=O)c3ccc(F)cc3)CC2)cc1	-45.6*	-9.6	2.9	-0.3	-18.9
CCOP(=O)(OCC)C(NC(=O)Nc1ccccc1)C(N)=O (stereo unspecified)	-32.1*	-3.1	3.5	0.0	0.4
COc1cc(NC(=O)c2cc(C3CC3)nc3c2c(C)nn3-c2ccc(C)cc2)cc(OC)c1	-24.9	8.5	4.5	1.5	-2.4
COC(=O)c1scc(C)c1NC(=O)C1CCCCC1	-44.3*	-0.2	1.6	-0.2	4.0
Cc1cc(C)cc(NC(=O)C(=O)NCC(c2ccc3c(c2)OCO3)N2CCOCC2)c1 (stereo unspecified)	1.1	-2.2	2.1	-0.2	-3.0
Cc1ccc(Cc2cnc(NC(=O)c3ccc4c(c3)CC(c3ccccc3)OC4=O)s2)cc1 (stereo unspecified)	-31.5*	2.2	0.7	-0.7	-2.6
COc1ccccc1CNC(=O)c1ccc2c(c1)sc1nc(-c3ccc(F)cc3)cn12	4.2	-3.6	-0.1	0.2	-1.9
COC(=O)NC1c2ccccc2Oc2ccccc21	0.0	3.7	74.6*	-1.3	-7.8
COC(=O)c1cc(S(=O)(=O)N2CCN(c3ccccc3F)CC2)c[nH]1	-1.4	-2.3	8.5	0.5	-4.2
COc1ccccc1Cc1nc2ccccc2nc1SCC(=O)NCc1ccccc1Cl	6.8	-3.5	1.1	-0.2	0.5
COc1ccc(C(=O)/C=C/c2cn(CC(O)CN(CC(C)C)CC(C)C)c3ccccc23)cc1 (stereo unspecified)	8.2	3.9	12.5	3.0	-1.4
Oc1cc(Nc2ccc(N3CCCCC3)cc2)cc2cccnc12	-11.5	-2.5	2.0	-0.1	-3.0
CC(C)Cc1nnc(NC(=O)Cc2ccc([N+](=O)[O-])cc2)s1	-5.3	7.5	31.2*	3.3	14.2
CC(C)CCn1c(=O)c2sccc2n2c(CCCC(=O)N3CCC(N4CCCCC4)CC3)nnc12	-45.1*	0.8	0.3	0.2	-6.3
COc1ccc(-n2nc3ccc(NC(=O)c4c(OC)cccc4OC)cc3n2)cc1	-8.2	6.1	7.4	-2.3	-3.8
Cc1nn(CCc2nn[nH]n2)c2nc(-c3ccc(Br)cc3)cc(C(F)(F)F)c12	-36.1*	-3.1	3.6	-2.1	-1.9
O=C1CC(NNC(=O)c2ccc(Br)cc2)C(=O)N1 (stereo unspecified)	-19.3	-4.9	3.4	0.7	-3.7
COc1cc2cc(C(=O)O)n(C)c2c(OC)c1OC	-36.8*	13.8	5.9	1.0	-2.8
SMILES	D1 antag	TRHR enhancer	D1 ag	TRHR agonist	D1 potentiator
CC1(C)CC(=O)C2=C(C1)OC(/N=C/N1CCCC1)=C(C#N)C2c1ccccc1 (stereo unspecified)	-95.0*	-17.8	-0.8	-0.5	-11.9
Cc1cc2c(s1)c1cnn(Cc3c(Cl)cccc3Br)c(=O)c1n2C	20.0	-1.2	-0.1	0.7	4.8
COc1ccc(-c2cn3c(n2)sc2cc(C(=O)NCCc4ccccc4)ccc23)cc1	-8.3	13.6	1.0	-0.4	-0.6
CC(C)(C)c1ccc(-c2n[nH]c(=S)n2Cc2ccccc2)cc1	1.4	0.0	91.5*	-1.5	-0.7
COCCNc1nnc(SCC(=O)NNC(=O)c2ccc([N+](=O)[O-])cc2)s1	1.1	3.5	0.3	-0.3	1.9
COc1cccc(CNC(=O)c2cc(C)nc3c2c(C)nn3-c2ccc(C)cc2)c1	-11.5	2.0	2.2	0.8	-4.3
CC(=O)COc1coc(CN2CCN(c3ccc(F)cc3)CC2)cc1=O	-0.7	31.4*	1.1	0.2	-2.2
O=C(Nc1ncc(S(=O)(=O)c2ccc([N+](=O)[O-])cc2)s1)c1cccc2ccccc12	-4.0	-3.4	55.8*	5.0	8.7
CCCN(CCC)CC(O)Cn1cc(/C=C/C(=O)c2ccc(C)cc2)c2ccccc21 (stereo unspecified)	-42.3*	5.4	133.5*	8.1	2.5
CCSc1ncc(Cl)c(C(=O)N(Cc2ccccc2)c2ccc(OC)cc2)n1	-4.4	-14.9	16.6	3.1	3.8
CNc1nc(-c2ccc3c(c2)CCN3C(=O)CC(C)(C)C)c(C)s1	-34.8*	8.2	2.8	-0.5	1.6
CCc1ccccc1NC(=O)c1ccc2nc(C(C)C)oc2c1	14.8	-1.8	1.0	-0.1	0.0
O=C(Nc1ccc(N2CCCCC2)c(Cl)c1)c1ncn[nH]1	1.5	12.0	39.2*	-0.5	1.1
CCCCNC(=S)Nc1ccc(Cl)cc1	-32.9*	-2.1	9.7	0.2	3.5
COc1ccc(C(C)=O)cc1CSc1ccc(S(=O)(=O)N2CCCCC2)cn1	-43.7*	1.7	3.3	0.3	0.7
Cc1ccc(OCCNC(=O)C2CCCCC2)cc1	10.0	6.7	0.0	-0.9	1.6
Cc1sc2nc(SCC(=O)N3CCCCC3)[nH]c(=O)c2c1C	12.6	5.3	1.5	-0.3	7.0
Cc1c(Cl)cccc1NC(=O)C1CCCN(c2nnc(-n3c(C)ccc3C)s2)C1 (stereo unspecified)	21.9	-5.4	-0.4	-1.4	-2.7
CCOC(=O)CC1C(=O)NCCN1c1nc2ccc(C)cn2c(=O)c1/C=C1\SC(=S)N(C(C)CC)C1=O (stereo unspecified)	-47.3*	13.3	583.8*	105.2*	33.7*
C=CCSc1nc(N)c(C#N)c(-c2ccc(C)cc2)c1C#N	-3.9	38.4*	1.9	0.2	-4.6
Nc1c(C(=O)Nc2ccc(Cl)cc2F)sc2nc(-c3cccs3)ccc12	-37.7*	0.4	16.0	3.1	-0.3
COc1ccc(NC(=O)CC2C(=O)N(c3ccc(C)cc3)C(=O)N2Cc2ccc3c(c2)OCO3)cc1 (stereo unspecified)	-7.7	3.3	8.1	-1.5	-1.4
COc1ccccc1CNC(=O)c1ccc(CSc2nc3ccncc3n2Cc2cccc(F)c2)cc1	-15.9	-8.2	8.0	0.4	-7.2
